# Measured values taken from PubChem BioAssay.
# The source made the active and inactive calls. Cut-off read from the data, not from the text of the source, unless noted: active = inhibition above about 80%; inactive = the rest.
# What was measured:
# [1] = hESC survival regulators, cell-based (AID 493140; call rule not given here;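 note: cells exposed to compounds for four days before counting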); conditions: human embryonic stem cell survival screen; stronger effect = higher value
# [2] = sensitizers of A549 cells to miR-34 induction, primary screen, imaging, A549 dox-inducible miR-34, nuclei and caspase counts (AID 1347080;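 active = compounds whose cell count with miR-34 switched on is under 0.7 times the count with it off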); conditions: A549 miR-34 inducible, Hoechst nuclei count, 48 h
# [3] = survival rescue of mitochondrial mutant cells in low glucose, primary screen, MELAS cybrids, Rieske KO mouse fibroblasts, CellTiter-Glo (AID 1508586;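 active = mean z-score across replicates of 1.96 or higher in either the MELAS or the Rieske mutant cell line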;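 note: z relative to plate mean and SD of compound and empty wells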)
# [4] = LFS_MB_P medulloblastoma growth inhibition, cell-based, chromothripsis tumors, cisplatin or BGB combos (AID 1671449); conditions: LFS_MB_P medulloblastoma cells;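 note: cells exposed for 96 hours; 0% = vehicle DMSO and 100% = killing by high DMSO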
# [5] = HDN33 neuroblastoma growth inhibition, cell-based, chromothripsis tumors, cisplatin or BGB combos (AID 1671450); conditions: HDN33 neuroblastoma cells, stronger effect = higher value;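 note: cells exposed to compound for four days; 0% = vehicle DMSO and 100% = cell killing by high DMSO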
# [6] = ICB984 medulloblastoma cell growth inhibition, synergistic combos for chromothripsis tumors, cisplatin or BGB combos (AID 1671451; call rule not given here;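 note: cells exposed for 96 hours before readout; 0% = vehicle DMSO and 100% = killing by high DMSO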); conditions: ICB984 medulloblastoma cells, drug combinations, stronger effect = higher value
# [7] = LFS_MB_1R medulloblastoma cell growth inhibition, synergistic combos for chromothripsis tumors, cisplatin or BGB combos (AID 1671452); conditions: LFS_MB_1R medulloblastoma cells, stronger effect = higher value;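 note: cells exposed for 96 hours before readout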
# [8] = HTB85 osteosarcoma cell growth inhibition, synergistic combos for chromothripsis tumors, BGB or cisplatin IC20 combos (AID 1671453); conditions: HTB85 osteosarcoma cells, drug combinations, stronger effect = higher value;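 note: cells exposed for 96 hours before readout; 0% = vehicle DMSO and 100% = high DMSO killing control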
# [9] = CRL2098 osteosarcoma cell growth inhibition, synergistic combos for chromothripsis tumors, BGB or cisplatin IC20 combos (AID 1671454); conditions: CRL2098 osteosarcoma cells, drug combinations, stronger effect = higher value;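 note: cells exposed for 96 h before readout; 0% = vehicle DMSO and 100% = killing by high DMSO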
# [10] = HD-MB03 medulloblastoma cell growth inhibition, synergistic combos for chromothripsis tumors, BGB or cisplatin IC20 combos (AID 1671455; in the data active = inhibition above about 83%;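 note: 0% = vehicle DMSO and 100% = high DMSO as cytotoxic control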); conditions: HD-MB03 medulloblastoma cells, stronger effect = higher value
# [11] = UWB1.289 ovarian carcinoma cell growth inhibition, synergistic combos for chromothripsis tumors, BGB or cisplatin combos (AID 1671456); conditions: UWB1.289 ovarian carcinoma cells, stronger effect = higher value;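 note: cells exposed to compound for four days; 0% = vehicle DMSO and 100% = killing by high DMSO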
# [12] = LFS_MB_2R medulloblastoma cell growth inhibition, synergistic combos for chromothripsis tumors, cisplatin combos (AID 1671457); conditions: LFS_MB_2R medulloblastoma cells, stronger effect = higher value;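 note: cells exposed to compound for four days before readout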
# [13] = MDA-MB-436 breast carcinoma cell growth inhibition, synergistic combos for chromothripsis tumors, BGB or cisplatin combos (AID 1671458; call rule not given here;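 note: cells exposed for 96 hours; 0% = vehicle DMSO and 100% = killing by high DMSO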); conditions: MDA-MB-436 breast carcinoma growth inhibition, drug combinations, stronger effect = higher value
# [14] = UWB1.289_BRCA1 ovarian cancer growth, cell-based, BGB or cisplatin combinations (AID 1671459); conditions: UWB1.289 BRCA1 ovarian carcinoma, drug combinations, stronger effect = higher value
# [15] = human astrocyte viability loss, single and combined drugs, cytotoxicity control for chromothriptic childhood tumor combination screen, cell-based, BGB or cisplatin IC20 combos (AID 1671460); conditions: Human astrocytes, drug combinations, stronger effect = higher value;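 note: cells exposed to compounds for 96 hours before viability readout; 0% = vehicle and 100% = killing control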
# [16] = growth inhibition of BT084 medulloblastoma cells, cell-based, ICGC_MB145, cisplatin and BGB IC40 combos (AID 1671461); conditions: drug combinations, stronger effect = higher value;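 note: cells exposed to drugs for 96 hours; 0% = vehicle DMSO and 100% = high DMSO full killing control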
# [17] = growth inhibition of RCMB18 medulloblastoma cells, cell-based, cisplatin and BGB IC40 combos (AID 1671462); conditions: stronger effect = higher value;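 note: cells exposed to compound for four days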
# [18] = growth inhibition of CRL1545 osteosarcoma cells, cell-based, cisplatin and BGB IC20 combos (AID 1671464); conditions: stronger effect = higher value;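 note: cells exposed to compound for 96 hours before readout; 0% = vehicle DMSO and 100% = high DMSO killing control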
# [19] = stronger effect = lower value, cell number ratio, induced over uninduced
# [20] = measured here: relative caspase fold change +Dox/-Dox
# [21] = measured here: total cells with miR-34 induction, stronger effect = lower value
# [22] = measured here: total cells without miR-34 induction
# [23] = MELAS cybrid survival, CellTiter-Glo 48 h, stronger effect = higher value
# [24] = Rieske KO mouse fibroblast survival, CellTiter-Glo 72 h
# [25] = measured here: combination with BGB IC40, at 0.05 µM
# [26] = measured here: with BGB IC20 combination, at 0.5 µM
# [27] = measured here: with cisplatin IC20 combination, at 0.5 µM
# [28] = measured here: combination with cisplatin, at 0.5 µM
# [29] = measured here: combination with cisplatin, at 5 µM
smiles,measurement,setting,value
O=C1OC(CN2CCOCC2)CN1N=Cc1ccc([N+](=O)[O-])o1 (stereo unspecified),survival,[1],5.92 (inactive)
same,fold change,[2]; [19],0.85 (inactive)
same,fold change,[2]; [20],1.96
same,cell count,[2]; [21],8420
same,cell count,[2]; [22],9900
same,z-score,[3]; [23],-0.512 (inactive)
same,z-score,[3]; [24],-0.452
CC(C=CC(=O)NO)=CC(C)C(=O)c1ccc(N(C)C)cc1 (stereo unspecified),fold change,[2]; [19],0.905 (inactive)
same,fold change,[2]; [20],0.765
same,cell count,[2]; [21],830
same,cell count,[2]; [22],918
same,z-score,[3]; [23],-0.131 (inactive)
same,z-score,[3]; [24],-2.46
same,inhibition,"[4]; at 0.5 µM, stronger effect = higher value",124% (active)
same,inhibition,"[4]; measured here: combination with BGB IC20, at 0.005 µM",-30%
same,inhibition,"[4]; measured here: combination with BGB IC40, at 0.005 µM",-20.9%
same,inhibition,[4]; [25],-37.3%
same,inhibition,"[4]; measured here: combination with cisplatin, at 0.5 µM, stronger effect = higher value",130%
same,inhibition,"[4]; measured here: combination with cisplatin, at 5 µM, stronger effect = higher value",120%
same,inhibition,"[5]; BGB combo, at 5 µM",99.8%
same,inhibition,[5]; at 0.5 µM,92.3% (active)
same,inhibition,"[5]; cisplatin combo, at 5 µM",99.9%
same,inhibition,[5]; [26],85.6%
same,inhibition,[5]; [27],98.3%
same,inhibition,"[5]; single agent, at 5 µM",99.9%
same,inhibition,"[6]; BGB IC20 combo, at 0.005 µM",83.1%
same,inhibition,"[6]; BGB IC40 combo, at 0.005 µM",90.3%
same,inhibition,"[6]; BGB IC40 combo, at 0.05 µM",97.7%
same,inhibition,[6]; at 0.5 µM,-36.8% (inactive)
same,inhibition,"[6]; cisplatin combo, at 0.05 µM",97.7%
same,inhibition,"[6]; cisplatin combo, at 0.5 µM",-29%
same,inhibition,"[6]; cisplatin combo, at 5 µM",-20.2%
same,inhibition,"[6]; measured here: 5 uM single agent, at 5 µM",-13.2%
same,inhibition,[7]; at 0.5 µM,87.3% (active)
same,inhibition,[7]; [25],4.15%
same,inhibition,[7]; [28],99.9%
same,inhibition,[7]; [29],98.9%
same,inhibition,[8]; at 0.5 µM,98.7% (active)
same,inhibition,"[8]; measured here: with BGB IC20, at 0.5 µM",97.4%
same,inhibition,"[8]; measured here: with BGB IC20, at 5 µM",99.9%
same,inhibition,"[8]; measured here: with cisplatin IC20, at 0.5 µM",99.9%
same,inhibition,"[8]; measured here: with cisplatin IC20, at 5 µM",100%
same,inhibition,"[8]; single agent, at 5 µM",99.9%
same,inhibition,[9]; at 0.5 µM,70.4% (inactive)
same,inhibition,"[9]; measured here: combination with BGB at IC20, at 0.5 µM",75.9%
same,inhibition,"[9]; measured here: combination with cisplatin at IC20, at 0.5 µM",61.3%
same,inhibition,[10]; at 0.5 µM,89% (active)
same,inhibition,"[10]; measured here: combo with BGB at IC20, at 0.5 µM",79.1%
same,inhibition,"[10]; measured here: combo with cisplatin at IC20, at 0.5 µM",99.7%
same,inhibition,[11]; at 0.5 µM,67.5% (inactive)
same,inhibition,"[11]; measured here: inhibition with BGB combination, at 0.05 µM",-6.23%
same,inhibition,"[11]; measured here: inhibition with cisplatin combination, at 0.05 µM",29.6%
same,inhibition,[12]; at 0.5 µM,78.3% (inactive)
same,inhibition,[12]; [28],92.3%
same,inhibition,[12]; [29],103%
same,inhibition,[13]; at 0.5 µM,53.4% (inactive)
same,inhibition,"[13]; measured here: BGB combination, at 0.5 µM",39%
same,inhibition,"[13]; measured here: BGB combination, at 5 µM",63.1%
same,inhibition,"[13]; measured here: cisplatin combination, at 0.5 µM",54.4%
same,inhibition,"[13]; measured here: cisplatin combination, at 5 µM",81.3%
same,inhibition,"[14]; BGB combination, concentration series, at 5 µM",116%
same,inhibition,[14]; at 0.5 µM,68.2% (inactive)
same,inhibition,"[14]; cisplatin combination, concentration series, at 5 µM",131%
same,inhibition,[15]; at 0.5 µM,97% (active)
same,inhibition,"[15]; measured here: combo with BGB IC20, at 0.5 µM",96.5%
same,inhibition,"[15]; measured here: combo with cisplatin IC20, at 0.5 µM",96%
same,inhibition,[16]; at 0.5 µM,86.5% (active)
same,inhibition,"[16]; cisplatin combination, at 0.5 µM",101%
same,inhibition,"[16]; cisplatin combination, at 5 µM",104%
same,inhibition,"[16]; measured here: BGB IC40 combination 0.05 uM, at 0.05 µM",36.8%
same,inhibition,"[16]; single agent, at 5 µM",106%
same,inhibition,[17]; at 0.5 µM,83.6% (active)
same,inhibition,"[17]; cisplatin combo, at 5 µM",98.1%
same,inhibition,"[17]; measured here: BGB IC40 combination, at 0.05 µM",13.5%
same,inhibition,[17]; [28],87.1%
same,inhibition,"[17]; single agent, at 5 µM",98.2%
same,inhibition,[18]; at 0.5 µM,88.1% (active)
same,inhibition,[18]; [26],86.4%
same,inhibition,[18]; [27],88.7%
same,inhibition,"[18]; single agent, at 0.05 µM",54.1%
same,inhibition,"[18]; single agent, at 5 µM",87.3%
